Hit rate of the full screen: of about 190,000 compounds, about 4,000 (2.1%) were called active. Cut-off read from the data, not from the text of the source: active = inhibition above about 58%; inactive = the rest, inconclusive results apart; tested in S. cerevisiae. This excerpt belongs to a sample that is enriched for actives.
Test: growth inhibition of WT strain, primary screen, mitochondrial fusion inhibitor project, WT and mutant strains, chemical genetic (AID 1362)
Conditions: mitochondrial fusion phenotypic screen, at 10 µM
[1] = WT strain, growth inhibition, stronger effect = higher value

Row | SMILES | inhibition [1] | inhibition (mutant strain inhibition) [%]
1 | Clc1ccccc1SCc1nc2ccccc2[nH]1 | 39.4% (inactive) | 35.4
2 | COc1ccc(Br)cc1CN(C)CC(=O)Nc1cc(Cl)cc(Cl)c1 | 64.1% (active) | -2.55
3 | COc1cc(C)c(S(=O)(=O)N2CCOCC2)c(C)c1C | -12.4% (inactive) | -18.1
4 | CCOc1cc(N2CCOCC2)c(OCC)cc1NC(=O)c1cc(C)nc2ccccc12 | -14.2% (inactive) | -29.4
5 | CCCN(CC(=O)Nc1ccc(OC)c(OC)c1)CC(=O)Nc1ccc(F)c(F)c1F | 4.56% (inactive) | 28.4
6 | COC(=O)C1C(=O)NCC1c1ccc(C)cc1 (centres undefined) | 19.4% (inactive) | 13.7
7 | Cn1c(N)c(C(=O)COC(=O)c2ccccc2NCc2ccco2)c(=O)n(C)c1=O | 12.2% (inactive) | -19.6
8 | Cc1ccc(OCc2n[nH]c(=S)n2-c2ccccc2)cc1 | 11.4% (inactive) | 20.6
9 | Cc1cc(C)cc(NC(=O)CSc2ccccc2)c1 | -4.46% (inactive) | -13.2
10 | CC(C)N(Cc1ccccc1)C(=O)COC(=O)c1cnccn1 | -8.68% (inactive) | -4.78
11 | COc1ccc(Cl)cc1NC(=O)CN(C)Cc1ccc(OC)c(OC)c1 | 13.3% (inactive) | 10.6
12 | CN1CCCN(C(=O)C2CCCCC2)CC1 | 2.94% (inactive) | -4.71
13 | CCOC(=O)C1(Cc2cccc(OC)c2)CCN(C(C)CC(C)(C)O)CC1 (centres undefined) | -0.94% (inactive) | 20.1
14 | c1cncc(-c2nnc3n2C2(CCCCC2)Cc2ccccc2-3)c1 | 11.9% (inactive) | 5.15
15 | O=C(CCN1C(=O)c2ccccc2C1=O)Nc1ccncc1 | 2.36% (inactive) | -2.76
16 | CC1CCN(C(=S)c2cccc(O)c2)CC1 | -7.57% (inactive) | 21.7
17 | CC1=CC2=NC(=O)CC(C)(C(=O)N(CC(=O)NC(C)(C)C)Cc3ccccc3)N2C=C1 (centres undefined) | -18.1% (inactive) | -9.57
18 | Cc1cc(NS(=O)(=O)c2ccc(NC(=O)c3cccc(OC(F)F)c3)cc2)nc(C)n1 | -7.81% (inactive) | 6.49
19 | COc1ccc(OC)c2c(N)c(C#N)c(C(F)(F)C(F)(F)F)nc12 | 61.3% (active) | -8.43
20 | Cc1[nH]n(-c2cccc(Cl)c2)c(=O)c1-c1ccc(Cl)cc1 | 81.8% (active) | 74.9
21 | COc1cccc2sc(N(CCCN(C)C)C(=O)C(c3ccccc3)c3ccccc3)nc12 | 96.8% (active) | 88.8
22 | CCOC(=O)C1=C(c2ccc(OC)cc2)C(=O)c2ccccc2C1=O | 68.3% (active) | 20.7

Row | SMILES | inhibition [1] | inhibition (mutant strain inhibition) [%]
23 | S=C(NCc1ccc(Cl)cc1)NC1CCCCC1 | 68% (active) | 50.3
24 | CC(=O)Oc1ccccc1C1=NN(C(C)=O)C(c2ccccc2)C1 (centres undefined) | -8.11% (inactive) | 7.28
25 | COc1ccc(Cn2c(=O)cc(C)[nH]c2=S)cc1 | -15.8% (inactive) | -20.1
26 | O=C(N/N=C/C=C/c1ccccc1)C1CC1(c1ccccc1)c1ccccc1 (centres undefined) | 17.1% (inactive) | -3.76
27 | O=C(CSc1nnc(Nc2ccccc2)s1)Nc1cccnc1Cl | -3.41% (inactive) | -15.4
28 | FC(F)(F)COc1nc(N2CCCCC2)nc(N2CCNCC2)n1 | 3.34% (inactive) | 2.8
29 | CCc1ccc(NC(=O)CSc2nnc(-c3cnccn3)n2Cc2ccco2)cc1 | 6.65% (inactive) | 10.6
30 | Cc1nn(CCOc2ccc(Br)cc2)c(C)c1[N+](=O)[O-] | 3.38% (inactive) | -3.33
31 | CCc1nc(C)ccc1OCC(=O)N(CC)CC | -20.5% (inactive) | -10.4
32 | CC(=O)Nc1ccc(CN2CCN(Cc3ccc(F)c(F)c3)C(CCO)C2)cc1 (centres undefined) | 1.99% (inactive) | 5.61
33 | Clc1ccc(C2=CSC3=Nc4cccc5cccc(c45)N23)cc1 | 61% (active) | 25.3
34 | O=C(Nc1ccon1)c1sc2ccccc2c1Cl | 3.3% (inactive) | 0.77
35 | CCC(C)(C)c1ccc(OCC(=O)N(C)C)c(C(C)(C)CC)c1 | 79.9% (active) | 14.1
36 | CCCc1cc(-c2n[nH]c(=S)n2Cc2ccccc2)cs1 | 65.6% (active) | 36.1
37 | CC(=O)N1CCN(S(=O)(=O)c2c(F)cc(F)c(Cl)c2F)CC1 | -3.19% (inactive) | 3.15
38 | CCNC(=S)N(CCc1c(C)[nH]c2ccc(C)cc12)Cc1ccco1 | 22.5% (inactive) | -3.3
39 | FC(F)(F)c1cc(-c2ccco2)nc(NCc2ccc(Cl)cc2)n1 | 76.9% (active) | 17.2
40 | COc1ccc(N2CCN(Cc3ccc(Br)s3)CC2)cc1 | 20.2% (inactive) | 14.9
41 | O=C(N/N=C/c1ccc([N+](=O)[O-])cc1)c1c[nH]c2ccccc12 | -8.33% (inactive) | 14.7
42 | Cc1cc(C(C)(C)C)cc(S(=O)(=O)Nc2ccc(C(=O)O)cc2)c1C | -13% (inactive) | 10.3
43 | CN(C)CCOc1ccc(Cl)cc1C(C)(C)C | 27.8% (inactive) | 4.52
44 | O=C(Nc1ccc(F)cc1)N1CCCC(c2nc3c(nnn3Cc3ccccc3Cl)c(=O)[nH]2)C1 (centres undefined) | -0.5% (inactive) | 17.4

Row | SMILES | inhibition [1] | inhibition (mutant strain inhibition) [%]
45 | N#Cc1c(N)nc2c(c1N)CC(C(F)(F)F)O2 (centres undefined) | -7.69% (inactive) | 1.1
46 | S=c1[nH]nc(COc2ccccc2)n1-c1ccccc1 | -7.14% (inactive) | -7.05
47 | CCCCn1c(=S)[nH]c2ccccc2c1=O | 4.59% (inactive) | 8.61
48 | CCOC(=O)c1[nH]ncc1CN1CCCC(C(=O)c2ccc(OC)cc2C)C1 (centres undefined) | 3.7% (inactive) | 9.86
49 | CC(C)(C)NC(=O)C(=O)NN=C1CCCCCCC1 | -0.12% (inactive) | 9.74
50 | CCCCN(CC)CCNC(=O)CCNC(=O)Cn1ccc2ccccc2c1=O | -12.2% (inactive) | 5.97
51 | N#CCSc1nn(-c2ccc(F)cc2)c(=S)s1 | 4.11% (inactive) | -30.5
52 | O=C(c1ccc(C(F)(F)F)cc1)C1CCCN(C(=O)c2csnn2)C1 (centres undefined) | 7.52% (inactive) | 10.7
53 | COC(=O)c1sc2ncccc2c1OCc1ccc(Cl)cc1Cl | 12.8% (inactive) | -2.97
54 | CCCCc1cc2c(s1)CCCC/C2=N/O | 63.2% (active) | 6.26
55 | COc1cc(/C=N/Nc2ccc(C)cc2)cc(Br)c1O | 15.8% (inactive) | 37.7
56 | OCCC1CN(Cc2cccc(O)c2)CCN1CCc1ccccc1 (centres undefined) | 9.78% (inactive) | 8.67
57 | O=[N+]([O-])c1ccc(Sc2n[nH]c(-c3ccco3)n2)nc1 | -3.94% (inactive) | -1.1
58 | O=C(N/N=C/c1ccc([N+](=O)[O-])cc1)C(=O)N1CCCC1 | 11.1% (inactive) | 10.6
59 | COc1cc(CNC2CCCCC2)c(Br)cc1OC1CCCC1 | 18.3% (inactive) | 20.6
60 | CC(C)(C)N(CC#CCC(O)(c1ccccc1)C1CCCC1)CCO (centres undefined) | -9.77% (inactive) | -9.45
61 | Cc1ccccc1CC1(CO)CCCN(Cc2ccc3c(c2)OCCO3)C1 (centres undefined) | -4.77% (inactive) | 1.77
62 | Cc1ccc(C2CC(c3cccc(NS(C)(=O)=O)c3)=NN2S(C)(=O)=O)cc1 (centres undefined) | 4.24% (inactive) | 6.73
63 | O=c1c2ccccc2c(-c2ccccc2)nn1Cc1ccccc1 | -8.61% (inactive) | -0.27
64 | CC(=O)n1cc([C@@H]2C=C(C(=O)N3CCN(Cc4ccc5c(c4)OCO5)CC3)O[C@H](OCc3ccc(CO)cc3)C2)c2ccccc21 | 1.15% (inactive) | 3.61
65 | O=C(N/N=C/C=C/c1ccco1)c1cccs1 | -12.2% (inactive) | -0.62
66 | COc1cc(Cl)c(C)cc1NC(=O)CSc1nnc(-c2ccco2)n1CC(C)C | 63.4% (active) | 39.5

Row | SMILES | inhibition [1] | inhibition (mutant strain inhibition) [%]
67 | CCOc1ccc(NC(=O)CCC(=O)N/N=C/c2ccc([N+](=O)[O-])s2)cc1 | 60.3% (active) | 17.2
68 | COc1ccc(-c2nn(-c3ccccc3)cc2C(=O)Nc2nccs2)cc1OC | 26.6% (inactive) | -2.08
69 | O=C1CN(C(=O)COC(=O)c2cnc(Cl)c(Cl)c2)c2ccccc2N1 | -3.97% (inactive) | -29.4
70 | Cc1cccc(C)c1NC(=O)Nc1ccccc1-n1ccnc1 | 0.23% (inactive) | 6.61
71 | CC1(C)C2CCC1(C)C(OC(=O)CCn1ccnc1)C2 (centres undefined) | -4.41% (inactive) | -8.76
72 | COc1cccc(C(=O)Oc2cc(C)[nH]c(=O)c2[N+](=O)[O-])c1 | 15.8% (inactive) | -9.84
73 | COc1cc(/C=N/NC(=O)c2cc(C)n(-c3ccc(F)cc3)c2C)cc(OC)c1O | 1.5% (inactive) | 1.64
74 | Cc1cc(C)cc(OCC(=O)NCc2cc(C)nc3ccccc23)c1 | -2.23% (inactive) | 3.06
75 | Cc1cc(C)n2nc(SCC(=O)NC(=O)NCc3ccco3)nc2n1 | 8.54% (inactive) | 10.4
76 | O=C(O)/C=C/c1ccc(S(=O)(=O)N2CCCCCC2)cc1 | -9.59% (inactive) | 10.2
77 | CCc1[nH]nc(C(=O)N2CCCC(CNS(=O)(=O)c3cccs3)C2)c1C (centres undefined) | -19% (inactive) | 4.29
78 | Cc1ccc(-c2csc(NNC(=O)c3ccccc3)n2)cc1 | 9.24% (inactive) | 14
79 | CSCCC(=O)N1CCCC(CNC(=O)c2ccccc2Cl)C1 (centres undefined) | 0.33% (inactive) | -1.81
80 | NS(=O)(=O)c1ccc(NC(=S)NC(=O)c2cccnc2)cc1 | -6.97% (inactive) | -10.8
81 | CCOC(=O)c1c(CN(C)C)n(-c2ccccc2)c2cc(Br)c(O)cc12 | 9.54% (inactive) | 7.76
82 | O=C(c1ccco1)N1CCN(C(=O)C2c3ccccc3Oc3ccccc32)CC1 | 71.1% (active) | 6.75
83 | Cc1ccc(C(=O)N2CCCC(c3ccccc3)=N2)cc1 | 10.8% (inactive) | 2.44
84 | Cc1ccc(-c2csc(N(Cc3ccco3)C(=O)c3cccs3)n2)cc1 | 67.6% (active) | 34.4
85 | CC1CCN(C(=O)c2ccc(CSc3ccc(Cl)cc3)cc2)CC1 | 75.2% (active) | 26.4
86 | CC/C(=N\NC(=S)NC(C)C)c1ccc(OC(F)F)cc1 | 32% (inactive) | 43.5
87 | C=CCn1c(N)c(C(=O)OCC(C)C)c2nc3ccccc3nc21 | 66.3% (active) | -15.2
